In PubChem BioAssay (NCATS):
Activity calls are given as the source filed them. Calls come from the whole dose curve; as a rule, active = well fitted activation curve with a large enough effect; inconclusive = small, poorly fitted or top-dose-only effect; inactive = flat fitted curve, though single readings scatter.

Test: Confirmation and Secondary Assay for Modulators of Hemoglobin Beta Chain Splicing at IVS2 705 locus (AID 930);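 note: HeLa cells stably expressing the EGFP-705 splicing reporter; % of control where 0% means no effect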
Conditions: HeLa EGFP-705 splicing reporter, GFP fluorescence, 48 h; series mostly up to 46.1 µM; activation: at the top concentration
Summary of the method: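 Splice-correction reporter: EGFP cDNA split by beta-globin intron 2 bearing the 705 mutation, stably in HeLa. Compound incubation 2 days, 37C; fluorescent objects 5-250 µm summed per well.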

activation, inactive:
CS(C)(=O)=O 1.04%
COc1ccc(-c2coc3cc(OC)cc(OC)c3c2=O)cc1 -0.196% [at 38.3 µM]
Cc1cc(O)c(C)c(O)c1C(=O)O 3.03%
CC1O[C@@H](O[C@@H]2C(O)C[C@H](O[C@@H]3C(O)C[C@@H](OC4CC[C@@]5(C)C6CC[C@]7(C)C(C8=CC(=O)OC8)CC[C@@]7(O)C6CC[C@@H]5C4)OC3C)OC2C)CC(O)[C@H]1O (stereo not given in full) 0.615%
O=C(O)C(S)[C@@H](S)C(=O)O (stereo not given in full) 2.27%
Nc1nc2c(ncn2C2CC(O)C(CO)O2)c(=O)[nH]1 (stereo not given) -0.113% [at 38.3 µM]
COc1ccc(C2COc3c(ccc(O)c3OC)C2)c(OC)c1O (stereo not given) -0.445%
CN(N=O)C(=O)N[C@H]1C(O)C(O)C(CO)O[C@@H]1O (stereo not given in full) -0.346%
CC1/C=C/C=C/C=C/C=C/C=C/C=C/C=C/C(OC2OC(C)C(O)C(N)C2O)CC2O[C@@](O)(CC(O)CC(O)C(O)CCC(O)CC(O)CC(=O)OC(C)[C@H](C)C1O)CC(O)C2C(=O)O (stereo not given in full) 2.06%
COC(=O)c1c(C)cc(O)cc1O -0.337% [at 38.3 µM]
CC1c2cccc(O)c2C(O)=C2C(=O)[C@]3(O)C(O)=C(C(N)=O)C(=O)C(N(C)C)C3C(O)C21 (stereo not given in full) 1.82%
COc1cc(C(C)=O)cc(OC)c1O 0.523% [at 38.3 µM]
CC(=O)OC(C)(C)C1Cc2cc3ccc(=O)oc3cc2O1 (stereo not given) 0.336% [at 38.3 µM]
NC(=O)c1ccc[n+]([C@@H]2OC(COP(=O)([O-])OP(=O)(O)OCC3OC(n4cnc5c(N)ncnc54)C(O)C3O)C(O)C2O)c1 (stereo not given in full) 1.73%
C[C@]12CCC(=O)C=C1CCC1C2C(O)C[C@]2(C)C1CC[C@]2(O)C(=O)COC(=O)CCC(=O)O (stereo not given in full) 1.54%
